Test [1] can be described thus: reduced viability of SK-BR-3 breast cancer cells – cell-based, 24 h, human, pilot screen (AID 572;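 active = viability at or below 10% of carrier control in both of two separate runs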;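 also: compound exposure lasted between 18 and 24 h rather than exactly 24 h; 100% = carrier-treated control wells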). Conditions: SK-BR-3 viability, CellTiter-Glo luminescence, at 10 µM, stronger effect = lower value. (ATP-based viability assays read luminescence as a measure of living cells.)
Test [2] in a line: HUVEC growth inhibition – cell-based, human, primary screen (AID 575;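 active = viability at or below 30% in both replicate assays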;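 also: 100% = median of untreated cell wells with 0.1% DMSO on each plate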). The settings on record: HUVEC proliferation, CellTiter-Glo luminescence, 72 h; at 10 µM; stronger effect = lower value.
A short description of test [3]: MRP1 drug-resistance reversers in H69AR cells – cell-based, doxorubicin co-treatment, pilot screen (AID 601). The settings on record: CellTiter-Glo, 72 h, at 10 µM; for differential viability (reversal): stronger effect = higher value.
Test [4] is described as follows: yeast transport mutant growth inhibition pilot in 384-well plates, post-Golgi transport modulator project (AID 636; in the data active = inhibition above about 31%). The settings on record: absorbance 615 nm, about 18 h, stronger effect = higher value.
Test [5] in a line: growth suppression of yeast trafficking mutant, preliminary HTS, modulators of trafficking downstream of Golgi apparatus project, 1536-format plate, OD 615 nm (AID 637; in the data active = inhibition above about 30%). The settings on record: yeast transport mutant growth, absorbance 615 nm, 18 h; stronger effect = higher value.
Test [6] can be described thus: H69AR cell proliferation blockers – human, duplicate replicates, primary screen (AID 580;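 active = viability at or under a set limit in both replicates, limit being median viability minus 3 SD, cut at about 48% in these data, passing the limit was not always enough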;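 also: 100% = mean luminescence of untreated wells and 0% = no signal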). Conditions: H69AR lung tumor cells viability, ATP luminescence, 72 h; at 10 µM; stronger effect = lower value.
The nature of test [7]: S. cerevisiae growth inhibition in permissive medium (OD615), pilot counter-assay for S. cerevisiae lifespan shortening project, permissive growth control (AID 705;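 active = growth inhibition above 25% in both replicates, a cutoff set 3 SD above the mean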). Conditions: OD615, 24 h, at 10 µM, stronger effect = higher value.
The nature of test [8]: S. cerevisiae growth inhibition in restrictive medium, OD615, pilot screen, restrictive growth control, yeast lifespan reduction project (AID 706;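 active = growth inhibition above a set limit, 3 SD over mean compound inhibition, in both replicates, cut at about 43% in these data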;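 also: modified DeaD lifespan yeast strain shifted to restrictive glucose medium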). Conditions: OD615, 48 h, at 10 µM, stronger effect = higher value.
Test [9] is described as follows: doxorubicin toxicity protection in MRP-1 cells – H69AR cells, CellTiter-Glo, duplicate, MRP-1 activator project, pilot screen (AID 807;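 active = viability increase at or above a cutoff of the median across tested compounds plus 3 SD, cut at about 8.5% in these data, passing the limit was not always enough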;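 also: compound pretreatment 18-22 h then 72 h combined with doxorubicin; 0% = doxorubicin alone and 100% = vehicle without doxorubicin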). The settings on record: H69AR viability with doxorubicin, CellTiter-Glo luminescence; at 10 µM; stronger effect = higher value.
The nature of test [10]: viability of HCT116 without oncogenic beta-catenin – human colon tumor cells, pilot screen (AID 823;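 active = cell viability at or below a set limit in both duplicate runs, the limit being the all-compound median minus 4 SD, cut at about 23% in these data, passing the limit was not always enough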;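 also: 0% = wells killed by 20 µM Hyamine and 100% = untreated DMSO cell wells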). Conditions: HCT116 beta-catenin knockout viability, CellTiter-Glo, 60 h; at 10 µM; stronger effect = lower value.
Test [11] in a line: viability of PTEN-null HCT116 cells – cell-based, HCT116 clonal line, CellTiter-Glo, pilot screen (AID 824;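 active = viability at or below 27.92% in each of two runs, the all-compound median minus 4 SD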;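 also: 0% = 20 µM Hyamine control and 100% = vehicle cell control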). Conditions: HCT116 PTEN-deleted viability, 60 h, at 10 µM, stronger effect = lower value.
Test [12] in a line: RAM pathway blockade in budding yeast – dse1pr::URA3 reporter, 5-FOA selection, pilot screen (AID 869;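 active = inhibition over a set limit, the all-compound mean plus 3 SD, in both replicate runs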;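 also: 0% = DMSO wells with no growth and 100% = 10 µM 1-NA-PP1 with full growth; RAM network block rescues cells from 5-FOA so hits raise OD615 growth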). Conditions: S. cerevisiae dse1pr::URA3 5-FOA growth, OD615, 2 d; at 10 µM; stronger effect = higher value; strain carries analog-sensitive mutant Cbk1 kinase.
[13] abbreviates: H69AR cells + 2 uM doxorubicin, measured here: viability with 2 uM doxorubicin, stronger effect = lower value.
Where [14] appears, read: H69AR cells, compound alone cytotoxicity.

Records with an inconclusive call do not appear. Activity calls are given as the source filed them.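 The calls were made as follows, unless noted: active = viability loss from added drug above about 55%, and viability with drug at most 40%, in both replicates (limit read from the data, passing the limit was not always enough); inconclusive = both conditions met in only one replicate; inactive = neither replicate meets both conditions.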

A word on the viability: it is a read-out of living cells in per cent, often relative to untreated cells. Usually inhibition stands for the drop in the measured response relative to a control, in per cent.

Turning to `COc1ccc(-c2ccc(-c3noc(-c4cccs4)n3)c(OC)n2)cc1`, the viability was 77% (inactive) in test [1], 98.8% (inactive) in test [2], 70.1% in test [3] (setting [13]) and 64.6% in [3] (setting [14]). Moreover, in test [3] (H69AR cells + 2 uM doxorubicin), the differential viability (reversal) was -5.54% (inactive). In addition, the inhibition in [4] is -7.43% (inactive); in [5] it was -8.73% (inactive).

For `CCC(C(=O)OCCN(CC)CC)c1ccccc1` (centres undefined), the viability is 114% (inactive) in test [1]; 86.8% (inactive) in test [2]; 86.7% (inactive) in test [6]; 87.5% in [3] (setting [13]); 86.7% in test [3] (setting [14]). Further, in test [3] (H69AR cells + 2 uM doxorubicin), the differential viability (reversal) is -0.8% (inactive). The results for the inhibition in test [4] and in test [5] were -1.56% (inactive) and 2.33% (inactive), respectively.

`CCOC(=O)c1ccccc1NC1c2ccccc2C(=O)N1C1CCN(C(=O)OCC)CC1` (centres undefined): the viability in test [1] is 126% (inactive); in test [2], 76.2% (inactive); in test [6], 80.5% (inactive); in test [3] (setting [13]), 42.9%; in test [3] (setting [14]), 80.5%; in test [10], 50.3% (inactive). The viability in test [11] is 46.2% (inactive). Also, in test [3] (H69AR cells + 2 uM doxorubicin), the differential viability (reversal) is 37.6% (inactive). In addition, the inhibition in test [4] is -4.13% (inactive); in test [5], -3.17% (inactive); in [12], 1.9% (inactive). Besides, the growth inhibition in [7] is 3.84% (inactive); in [8], 4.88% (inactive). In [9], the viability increase is -7.16% (inactive).

In the case of `O=S1(=O)Nc2c(ccc3cccnc23)-c2ccccc21`, the viability in [1] was 122% (inactive); in [2] it was 8.06% (active); in test [3] (setting [13]), 56%; in [3] (setting [14]), 49.2%. Moreover, in test [3] (H69AR cells + 2 uM doxorubicin), the differential viability (reversal) was -6.77% (inactive). For the same compound, the inhibition in test [4] is -7.5% (inactive); in [5] it was 9.84% (inactive).

Take `Cc1cc(C(=O)CSc2nc3ccccc3n2CCC#N)c(C)n1Cc1cccs1`: the viability in test [1] is 58% (inactive); in [2], 110% (inactive); in test [3] (setting [13]), 32.9%; in test [3] (setting [14]), 31.7%. For the same compound, the differential viability (reversal) in [3] (H69AR cells + 2 uM doxorubicin) is -1.21% (inactive). Further, the inhibition in [4] was -5.41% (inactive); in test [5], -3.09% (inactive).

On to `CC(=O)OCC[N+](C)(C)C`, for which the viability in [1] is 102% (inactive); in test [2], 96.7% (inactive); in [6], 92.5% (inactive); in [3] (setting [13]) it was 101%; in test [3] (setting [14]) it was 92.5%. In [3] (H69AR cells + 2 uM doxorubicin), the differential viability (reversal) was -8.23% (inactive). The figures for the inhibition in test [4] and in test [5] were 1.95% (inactive) and -2.5% (inactive), respectively.

For the compound `N#Cc1c(-c2ccc3c(c2)OCO3)csc1N`, the viability was 96% (inactive) in [1]; 83.9% (inactive) in test [2]; 95.2% (inactive) in test [6]; 93.7% in test [3] (setting [13]); 95.2% in test [3] (setting [14]). Moreover, the differential viability (reversal) in test [3] (H69AR cells + 2 uM doxorubicin) is 1.51% (inactive). The results for the inhibition in [4] and in [5] were 3.29% (inactive) and 4.73% (inactive), respectively.

As for `Cc1cc(C)n(C(=O)C23CC4CC(CC(C4)C2)C3)n1`, the viability in test [1] was 106% (inactive); in test [2] it was 85.9% (inactive); in test [6] it was 99.3% (inactive); in [3] (setting [13]), 96.1%; in test [3] (setting [14]) it was 99.3%. Moreover, the differential viability (reversal) in test [3] (H69AR cells + 2 uM doxorubicin) is 3.23% (inactive). The inhibition in test [4] is -8.36% (inactive); in [5], -5.32% (inactive).

`CN(C)CCCN1c2ccccc2Sc2ccc(C(F)(F)F)cc21`: the viability in [1] was 4.5% (active); in test [2], 56.8% (inactive); in test [3] (setting [13]), 51%; in [3] (setting [14]), 11.7%. In test [3] (H69AR cells + 2 uM doxorubicin), the differential viability (reversal) is -39.3% (inactive).

For the compound `Cn1c(=O)cc(OCCCC(=O)Nc2ccc3c(c2)OCCO3)c2ccccc21`, the viability in test [1] is 101% (inactive); in [2] it was 85.1% (inactive); in [3] (setting [13]), 70.7%; in [3] (setting [14]) it was 65.5%. In [3] (H69AR cells + 2 uM doxorubicin), the differential viability (reversal) was -5.2% (inactive). Moreover, the figures for the inhibition in test [4] and in test [5] were -1.04% (inactive) and -6.39% (inactive), respectively.

With `OCCN1CCN(CCCN2c3ccccc3Sc3ccc(C(F)(F)F)cc32)CC1`, the viability in [1] was 3% (active); in [2], 2.4% (active); in [3] (setting [13]), 3.77%; in test [3] (setting [14]) it was 1.03%. The differential viability (reversal) in test [3] (H69AR cells + 2 uM doxorubicin) was -2.74% (inactive).

For `CN1CCN(CCCN2c3ccccc3Sc3ccc(Cl)cc32)CC1`, the viability in [1] was 25%; in [2] it was 3.48% (active); in [3] (setting [13]), 58.6%; in [3] (setting [14]), 43.1%. In addition, the differential viability (reversal) in test [3] (H69AR cells + 2 uM doxorubicin) is -15.4% (inactive).

The values are drawn from PubChem BioAssay.
